A selection: hits, their analogues and other compounds. The true share with any hit is near 11%.
HPGD inh – HPGD (human) dehydrogenase inhibition | purified HPGD, NADH fluorescence kinetic, PGE2 substrate | 150,000 compounds, 4.3% hits | AID 894 | Potency, µM, inactives show top-dose activity change, negative = inhibition, hits mostly inhibitors | P15428; active = well fitted inhibition curve with a large enough effect, not every such curve was filed as active; inconclusive = small, poorly fitted or top-dose-only effect, or another doubt; inactive = no such curve, though single readings can be large or run the other way; also: potency is read from the fitted curve at half-maximal effect; % is scaled to controls: 0 for no effect and ±100 for the full control effect
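20 nM HPGD preincubated 15 min at room temperature with compound in 50 mM Tris-HCl pH 8, 0.01% Tween 20. Started with 1 mM NAD+ and 30 uM prostaglandin E2; NADH fluorescence (360/450 nm) read 5 times over 30-s intervals, last minus first.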
CBFb-RUNX1 inh – blocks binding between human CBF-beta and RUNX1; Q01196+Q13951; AlphaScreen CBFb-His/RUNX1-biotin binding, biochemical; Potency, µM (top dose mostly 59.8 µM), for inactives: top-dose activity, negative = inhibition, actives largely listed as inhibitors; 230,000 tested, under 10 active; AID 1477; also: % of control where 0% means no effect
Target sequence (Q01196 whole entry, looked up): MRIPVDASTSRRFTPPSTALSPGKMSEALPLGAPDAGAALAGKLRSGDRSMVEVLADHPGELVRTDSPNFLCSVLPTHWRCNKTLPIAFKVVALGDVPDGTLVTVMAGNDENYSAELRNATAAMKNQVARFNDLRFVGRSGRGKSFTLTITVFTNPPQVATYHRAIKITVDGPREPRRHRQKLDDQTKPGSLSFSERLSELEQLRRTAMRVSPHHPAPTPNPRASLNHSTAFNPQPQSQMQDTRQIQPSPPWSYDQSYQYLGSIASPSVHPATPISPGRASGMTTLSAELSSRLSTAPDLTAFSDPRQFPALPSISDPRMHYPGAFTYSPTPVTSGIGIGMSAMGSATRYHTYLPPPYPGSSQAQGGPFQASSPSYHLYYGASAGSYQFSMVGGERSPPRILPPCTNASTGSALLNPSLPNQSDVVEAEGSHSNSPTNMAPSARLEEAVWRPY
Target sequence (Q13951 whole entry, looked up): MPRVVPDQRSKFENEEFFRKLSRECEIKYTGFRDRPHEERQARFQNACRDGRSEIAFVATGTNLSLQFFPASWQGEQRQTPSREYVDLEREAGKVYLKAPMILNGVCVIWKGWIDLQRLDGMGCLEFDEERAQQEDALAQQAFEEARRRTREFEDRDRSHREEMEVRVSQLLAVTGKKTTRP
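His-tagged CBF-beta and biotinylated RUNX1 (30 nM each) were premixed 20 min at room temperature, exposed to compound for 15 min, then given nickel-chelate and streptavidin AlphaScreen beads (50 ng each). After 90 min, AlphaScreen signal was read.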
HTT ATP protect – cytoprotection in Huntington HTT-Q103 PC12 cell model; PC12 HTT-Q103 induced, cytoprotection, ATP luminescence, 40 h; Potency, µM (top dose mostly 56.4 µM), for inactives: cytoprotection (ATP increase), actives largely listed as activators; 230,000 compounds, 0.14% hits; AID 1471; also: potency is read from the fitted curve at half-maximal effect; % of control where 0% means no effect; nearly all actives have a fitted effect of over 45% in size
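ATP quantification (ATPlite) reports survival of PC12 cells in which tebufenozide, 100 nM final, switches on Htt exon 1 with 103 glutamines linked to GFP; compounds are titrated.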
PNC inhibitor – inhibitors of perinucleolar compartment assembly | PC3M PTB-GFP, PNC prevalence imaging, 16 h; stronger effect = lower value | activity change (PNC), negative = inhibition, % at 10 µM | 140,000 compounds, 3.1% hits | AID 2417;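 active = readout at or below -70, meaning at least 70% loss of cells showing the perinucleolar compartment, a nuclear body marking cancer cells; inconclusive = readout between -30 and a set limit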;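 also: plate controls were DMSO wells for no effect and camptothecin positive control wells for full effect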
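Read-out is percentage of cells bearing a perinucleolar compartment, from automated 20x imaging of fixed, Hoechst-stained PC3M PTB-GFP cells. Cells were seeded 4 h, then exposed 16 h to compound (23 nl of library stock) in duplicate plates.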
HttQ103 aggreg – mutant huntingtin aggregation inhibition; PC12 HttQ103-GFP aggregates, Acumen cytometry, 40 h; Potency, µM (top dose mostly 46.1 µM), without a hit: at the highest dose activity change, negative = inhibition, usual class: inhibitors; 220,000 compounds, 1.1% hits; also: potency is read from the fitted curve at half-maximal effect; % is scaled to controls: 0 for no effect and ±100 for the full control effect; nearly all actives have a fitted effect of over 60% in size
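Read-out: GFP aggregate count by laser scanning cytometer (488 nm excitation, 500-530 nm emission, 1–25 µm objects >6 SD above background). Cells: PC12, inducible HTTex1-Q103-GFP, 100 nM tebufenozide; compounds titrated.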
ALDH1A1 inh – inhibitors of human aldehyde dehydrogenase 1A1. P00352. Purified ALDH1A1, NADH fluorescence, propionaldehyde substrate. Potency, µM (series often up to 75.3 µM), for the others: at the highest dose activity, negative = inhibition, most hits filed as inhibitors. 220,000 compounds, 7.3% hits. AID 1030; active = well fitted inhibition curve with a large enough effect, not every such curve was filed as active; inconclusive = small, poorly fitted or top-dose-only effect, or another doubt; inactive = no such curve, though single readings can be large or run the other way;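 also: potency is read from the fitted curve at half-maximal effect; plate controls were no enzyme wells and a reference inhibitor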
Starred values were filed as active, the others as inactive; ? = inconclusive; · = no result shown; [ ] = remark or other dose. Unless noted, calls follow the shape of the dose curve; as a rule, active = well fitted curve in the direction sought with a large enough effect; inconclusive = small, poorly fitted or top-dose-only effect, or another doubt; inactive = no such curve, though single readings can be large; an effect the other way counts as inactive or inconclusive.

SMILES	HPGD inh	CBFb-RUNX1 inh	HTT ATP protect	PNC inhibitor	HttQ103 aggreg	ALDH1A1 inh
CCOc1ccc(OCCN2C(=O)NC3(CCCc4ccccc43)C2=O)cc1 (configuration not stated)	-16%	3%	0%[10 µM]	?	-3%	-11%
COc1cccc(/C=C2\CCc3ccccc3C2=O)c1	·	16%	11%[10 µM]	·	-3%[9.22 µM]	10%
N#Cc1ccc(C(=O)Nc2ccc([N+](=O)[O-])cc2)c(F)c1	·	-6%	9%[10 µM]	·	3%[9.22 µM]	4%
Cc1cc(C)c(NC(=S)NCCCSC2CCCCC2)c(C)c1	·	-11%	-43%	·	11µM*	?
O=C1OC2(CCCCC2)OC(=O)C1=CNc1nc2ccccc2s1	-10%	0%	4%[10 µM]	?	14%	11µM*
CCCCC	-1%	-2%[21.7 µM]	9%	·	11%	-4%
CCOCCn1c(SCCCc2ccccc2)nc2c1c(=O)[nH]c(=O)n2C	-4%	9%	-2%[10 µM]	?	0%	-3%
COC(=O)c1ccc2c(=O)n(CCCN3CCOCC3)c(=S)[nH]c2c1	-10%	6%	4%	-7	0%	?
Cc1ccc(C(=O)Nc2sc(C)c(C)c2C(=O)c2ccccc2)cc1	20µM*	-7%	-1%[10 µM]	-28	7%	10µM*
CCN(CC)C(=S)Nc1ccc(OC(F)F)cc1	·	1%	-2%[10 µM]	·	1%	-6%
CC1(C)CC(=O)C(C=NCCN2CCN(C(=O)NC34CC5CC(CC(C5)C3)C4)CC2)=C(O)C1	-9%	7%	-20%	-10	-11%	16µM*
CCCCCCCCC(=O)NC(NC(=S)N1CCOCC1)C(Cl)(Cl)Cl (configuration not stated)	-21%	0%	15%[10 µM]	-100*	?	?
CN(C(=O)c1cc(-n2cnnc2)ccc1Cl)c1ccccc1	-7%	-1%	·	?	3%	13%
CC(C)(C)NC[C@H](O)c1cc(O)cc(O)c1	0%	-6%[21.7 µM]	-10%[17.1 µM]	·	3%	10%[20.9 µM]
CCOC(=O)Nc1ccc(C(=O)NCC2CCCO2)cc1 (configuration not stated)	16µM*	-3%	-8%	-1	12%	0%
Cc1ccc(C(=O)Nc2nc(C)c(C(=O)Nc3ccc4c(c3)CCC4)s2)cc1	?	4%	5%[1.9 µM]	-89*	-8%	?
COCC(C)NC(=O)CSc1nnc(-c2cccc(S(=O)(=O)N3CCCCC3)c2)o1 (configuration not stated)	·	6%	·	·	4%	6%
O=C(CC1C(=O)NCCN1CC1CCCCC1)NCc1ccc(Cl)cc1 (configuration not stated)	·	5%	26%[10 µM]	·	16%[9.22 µM]	20µM*
Cc1ccc(NN2C(=O)C=CC2=O)cc1	-5%	6%	-17%[10 µM]	-112*	-6%	0%
Cc1cccc(NC(=S)N(CCCN2CCOCC2)Cc2cn(C)c3ccccc23)c1	-2%	2%	-39%[10 µM]	?	8.9µM*	?
Clc1ccccc1-c1nnc2sc(-c3cccs3)nn12	28µM*	5%	-3%	-27	?	14µM*
Cc1ccc(NC(=O)Cc2cc(C(=O)O)c3ccccc3n2)c(C)c1	·	0%	·	·	·	11%
Cc1cc(C)n2c(=S)[nH]nc2n1	2.8µM*	17%	-18%[10 µM]	-139*	2%	1.4µM*
CC(=O)Nc1ccc(Nc2c([N+](=O)[O-])c(=O)n(-c3ccccc3)c3ccccc23)cc1	·	9%	7%[10 µM]	·	0%[9.22 µM]	10µM*
CCOC(=O)NC(CC(=O)O)c1ccc(OC)cc1 (configuration not stated)	3%	11%	19%[10 µM]	-100*	4%	10%
SMILES	HPGD inh	CBFb-RUNX1 inh	HTT ATP protect	PNC inhibitor	HttQ103 aggreg	ALDH1A1 inh
Cc1ccc(CNC(=O)COC(=O)c2ccc(S(=O)(=O)N(C)C)cc2)cc1	·	9%	-10%	·	4%	2%
COc1ccc2c3c([nH]c2c1)[C@H]1C[C@@H]2[C@@H](C[C@@H](O)[C@H](OC)[C@H]2C(=O)O)CN1CC3	-8%	·	18%[10 µM]	·	·	-11%[13.5 µM]
Cc1cccnc1NC(=S)NCc1ccco1	·	-20%	·	·	4%	13µM*
O=C1CC(c2ccccc2)=Nc2ccccc2N1	-10%	-5%	-9%	-10	15%	?
CC(C)NC(=O)CCS(=O)(=O)c1cccc2nonc12	-5%	1%	-1%[10 µM]	13	-7%	25µM*
CCC(C)Cn1c(C)nc2ccccc21 (configuration not stated)	-4%	4%	-31%	?	20µM*	-2%
COc1ccc(/C(=N/OC(C)=O)c2nccc3cc(OC)c(OC)cc23)cc1OC	·	-2%	6%[10 µM]	·	1%[9.22 µM]	·
O=C(/C=C/c1ccco1)Nc1cccnc1	·	-1%	·	·	·	28µM*
CC(=C/c1ccc(C(C)C)cc1)/C=N/NC(=O)CSc1ccccn1	-23%	-9%	26%[10 µM]	?	4%	?
O=C(CSc1nc(Nc2ccccc2)nc(N2CCOCC2)n1)N1CCCC1	-10%	3%	?	?	-16%	-6%
O=C(CSc1nnnn1-c1ccccc1)N1CCc2ccccc21	0%	4%	-20%	?	12%	-10%
CCSc1nc2c(c(-c3ccc(C)o3)c1C#N)CCCC2	?	16%	8%[10 µM]	-100*	-32%	?
O=C(NC(=S)Nc1ccc(S(=O)(=O)N2CCCCC2)cc1)c1ccc(Cl)cc1	?	-1%	-11%	?	-4%	0.5µM*
COc1ccccc1-n1c(CNC(=O)COc2ccccc2)n[nH]c1=S	?	-2%	18%	1	9%	2.2µM*
COc1cccc2sc(Nc3nc(-c4cc5ccccc5oc4=O)cs3)nc12	?	-3%	-54%[10 µM]	-84*	6%	?
Cc1nc(-c2cccc(S(=O)(=O)N3CCOCC3)c2)cs1	25µM*	-15%	-16%[0.074 µM]	19	-5%	4.5µM*
O=C(COc1ccccc1)NCCSCc1ccc(Cl)cc1	-9%	4%	20%[10 µM]	-14	17%	-1%
Cc1ccccc1C(=O)NNC(=O)/C=C\C(=O)O	·	1%	7%[10 µM]	·	-6%[9.22 µM]	·
C#CCCCCCCCCCCCc1ccco1	-23%	·	·	·	·	20µM*

Source: PubChem
